# Screening results (PubChem)
# GLP1R inv ag: qHTS of GLP-1 Receptor Inverse Agonists (Inhibition Mode). Glucagon-like peptide 1 receptor (Homo sapiens), P43220. HEK293 GLP-1R CRE-luciferase, luminescence, 24 h; GLP-1R form is constitutively active. Potency, µM (doses to about 38.3 µM), without a hit: top-dose activity change, negative = inhibition, actives largely listed as inhibitors. 410,000 compounds, 1.6% hits; further: potency means the concentration at half of the fitted maximal effect; on the % scale 0 is the no-effect control and ±100 the full control effect; nearly all actives have a fitted effect of over 55% in size
#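 Using stably transfected HEK293 (constitutively active GLP-1R, cAMP-luciferase reporter), compounds were incubated 24 hr and luciferase measured by luminescence.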
# GLP-1R agonist: qHTS of GLP-1 Receptor Agonists; HEK293 GLP-1R CRE-luciferase, luminescence, 4-6 h; cells express a hypersensitive GLP-1R form; 380,000 compounds, 0.007% hits; Potency, µM (top dose mostly 45.6 µM), for inactives: at the top dose activation, usual class: activators; AID 624172, 2012; further: potency means the concentration at half of the fitted maximal effect; % of control where 0% means no effect
# GLP1R cytotox: qHTS of GLP-1 Receptor Inverse Agonists: Cytotox Screen; HEK293 cAMP-luciferase reporter cells, luminescence, 24 h; 410,000 compounds, 0.13% hits; Potency, µM (doses to about 38.3 µM), for the others: top-dose activity change, negative = inhibition, usual class: inhibitors; AID 624418, 2012;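 further: loss of luciferase light is scored as toxicity; potency means the concentration at half of the fitted maximal effect; on the % scale 0 is the no-effect control and ±100 the full control effect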
#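 1536-well qHTS counterscreen of the MLSMR; 200 cells/uL, 12 h pre-incubation, 23 nL cpd, 24 h at 37 deg C 5% CO2, luciferase detection reagent, 12 min RT, luminescence. Inhibition = undesired.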
# DRD3 antagonist: qHTS of D3 Dopamine Receptor Antagonist: qHTS | D(3) dopamine receptor (Homo sapiens), P35462 | D3R cells, DiscoveRx beta-arrestin luminescence, antagonist mode; active compounds read low | max response, negative = inhibition, % | 360,000 compounds, 2.5% hits | AID 652054, 2013; in the data active means max response below about -50%; inconclusive means no clear call, values can overlap the other calls; further: on the % scale 0 is the no-effect control and ±100 the full control effect
# Target sequence (P35462 whole entry, looked up): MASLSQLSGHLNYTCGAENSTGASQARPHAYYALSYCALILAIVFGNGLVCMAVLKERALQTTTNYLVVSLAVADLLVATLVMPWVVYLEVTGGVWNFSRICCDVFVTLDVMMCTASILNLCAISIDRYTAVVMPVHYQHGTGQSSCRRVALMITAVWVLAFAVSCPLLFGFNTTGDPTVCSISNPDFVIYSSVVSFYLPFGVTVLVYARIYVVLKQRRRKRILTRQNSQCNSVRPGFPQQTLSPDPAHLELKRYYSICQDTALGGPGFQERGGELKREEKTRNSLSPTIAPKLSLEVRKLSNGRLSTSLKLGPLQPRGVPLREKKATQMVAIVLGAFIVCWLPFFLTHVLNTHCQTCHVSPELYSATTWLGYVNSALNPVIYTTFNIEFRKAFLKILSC
#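 Cells expressing the human receptor were seeded at 1500 cells/well, incubated overnight at 37 degrees C in 5% CO2, then exposed to library compounds with dopamine controls for 90 minutes at 37 degrees C before luminescent detection.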
# DRD3 agonist: qHTS of D3 Dopamine Receptor Agonist: qHTS. D(3) dopamine receptor (Homo sapiens), P35462. D3R DiscoveRx beta-arrestin cells, luminescence, 90 min. max activation, %. 410,000 compounds, 0.58% hits; in the data active means max activation above about 30%; further: 0% is about no effect
#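 Cells at 1500/well, incubated overnight, then treated with pinned compounds (dopamine as control) for 90 min at 37 degrees C. DiscoveRx reagent added for 30 - 60 minutes at room temperature; luminescence read.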
# ClpP mod: qHTS Assay for Activators of ClpP; 340,000 compounds, 1.9% hits; Potency, µM (titrated, usually from 57.5 µM), for the others: at the highest dose activity change, negative = active; ATP-dependent Clp protease proteolytic subunit (Bacillus subtilis (strain 168)), P80244; purified B. subtilis ClpP, FRET peptide cleavage, 20 min; active means well fitted falling curve with a large enough effect; inconclusive means small, poorly fitted or top-dose-only effect; inactive means no such curve, though single readings can be large or run the other way; further: potency means the concentration at half of the fitted maximal effect; the source files actives as falling curves though it sought activators and does not explain the sign; nearly all actives have a fitted effect of over 65% in size
# Target sequence (P80244 whole entry, looked up): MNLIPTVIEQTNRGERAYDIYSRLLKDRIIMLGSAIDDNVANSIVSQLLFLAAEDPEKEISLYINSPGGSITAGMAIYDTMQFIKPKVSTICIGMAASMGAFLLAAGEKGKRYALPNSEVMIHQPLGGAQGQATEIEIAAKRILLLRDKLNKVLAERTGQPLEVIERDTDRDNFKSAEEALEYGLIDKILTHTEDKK
#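 FRET quenching reversal measured ClpP activation: 10 microg/mL B. subtilis ClpP at pH 8 with the FRET-FV decapeptide, read at 430 nm after 320 nm excitation. The 20-min minus 0-min signal was scaled between DMSO/no-enzyme wells and ADEP (5.8 microM final).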
# Starred values were filed as active, the others as inactive; ? = inconclusive; / = no result given. The list is not random: actives were taken first. Their share in the collection is about 5.7%. Unless noted, the call rests on the fitted dose curve; in most records, active means well fitted curve in the direction sought with a large enough effect; inconclusive means small, poorly fitted or top-dose-only effect, or another doubt; inactive means no such curve, though single readings can be large; an effect the other way counts as inactive or inconclusive.
SMILES,GLP1R inv ag,GLP-1R agonist,GLP1R cytotox,DRD3 antagonist,DRD3 agonist,ClpP mod
CCOC(=O)C1CC2=C(CC(C)(C)CC2=O)N(CCOC)C1=O (centres undefined),17%,-3%,-5%,20,18,1%
CC(=O)NCC1(c2ccccc2)CCN(CCCC(=O)c2ccc(F)cc2)CC1,2%,2%,-17%,-116*,-8,0%
Cc1cc2c(cc1C)-n1nnnc1C(N(C)CCc1ccccc1)C(=O)N2 (centres undefined),-15%,/,2%,-4,2,-14%
O=C(/C=C/c1ccc(Br)cc1)N1CCN(c2cccc(C(F)(F)F)c2)CC1,10µM*,-2%,-12%,-10,-6,-1%
COC(=O)c1ccccc1NC(=O)N1CCN(c2ccccc2F)CC1,?,16%,-13%,-1,12,/
Cc1ccc(OCc2nc3ccccc3n2Cc2ccccc2Cl)cc1,13µM*,-5%,-3%,/,-6,1%
Cc1cccc(C)c1Nc1c(-c2ccc(Cl)s2)nc2ncccn12,?,/,142%,/,-9,-3%
CC(C)C[C@@H](CNCC(=O)[C@H](CC(C)C)NC(=O)c1[nH]cnc1C(=O)N[C@H](CN)CC(C)C)NC(=O)c1nc[nH]c1C(=O)N[C@@H](CC(=O)O)C(=O)O,11%,16%,7%,0,-23,3%
CCc1ccc(OCCNC(=O)c2ccccc2SCc2ccccc2)cc1,7.1µM*,-2%,4%,54,28,28µM*
O=C(C1CCCN(S(=O)(=O)c2cccc3nsnc23)C1)N1CCN(c2cccc(Cl)c2)CC1 (centres undefined),0%,-4%,2%,/,32*,-1%
COc1ccc(NC(=O)CSc2nc(-c3cc(OC)c(OC)c(OC)c3)[nH]c2-c2ccc(F)cc2)cc1,?,/,-28%,/,-24,?
CCN1\C(=C/C=C/C=C/c2sc3ccccc3[n+]2CC)Sc2ccccc21,/,/,/,/,-20,/
CCc1cc(-c2nnn(-c3cc(C(C)C)ccc3C)c2CC)ccc1-c1cn(CCc2c[nH]c3ccccc23)nn1,2.5µM*,1%,-33%,40,4,-9%
O=C(COc1ccc(F)cc1)Nc1nnc(-c2ccncc2)s1,-9%,-2%,9%,5,-3,25µM*
CC(C)c1nc2sc3c(=O)n(N)cnc3c2c2c1COC(C)(C)C2,51%,22%,2%,-27,3,16µM*
Cc1ccc(Nc2cc(C)c3c(O)cccc3n2)cc1C,?,25%,-8%,-23,-5,?
CCc1ccc(OCC(=O)NC(NC(=S)Nc2ccc(C)cc2C)C(Cl)(Cl)Cl)cc1 (centres undefined),5µM*,-36%,?,-17,-5,-8%
COc1ccc(/C(C)=N/NC2=NCCN2)cc1Cl,?,1%,-12%,-22,-5,/
CCCOc1ccc(NC(=O)CC2C(=O)N(c3ccc(F)cc3)C(=O)N2CC(C)C)cc1 (centres undefined),-12%,/,0%,/,62*,-2%
Cc1ccc(C)c(N(C)S(=O)(=O)c2ccc3[nH]cc(C(=O)NC4CCCC4)c(=O)c3c2)c1,?,/,-16%,/,4,4%
CCOCCCNCc1cccc(OC)c1,1%,-8%,2%,10,-6,-1%
COc1ccc(C[C@H]2CN3C(=NC[C@@H]3C(C)C)N2CCNC(=O)c2ccc(C)c(Br)c2)cc1,?,4%,?,-64*,-55,-1%
COc1ccc(C(CNC(=O)c2ccc(-c3nc4ccccc4s3)o2)N2CCCC2)cc1 (centres undefined),?,28%,-19%,-83*,-20,4%
COc1cc([N+](=O)[O-])ccc1NC(=O)CN1C(=O)NC2(CCCCC2C)C1=O (centres undefined),-4%,13%,-5%,-9,2,-1%
O=C(Nc1cccc(C(F)(F)F)c1)c1cc(-c2ccc(Cl)cc2)on1,-4%,/,2%,/,-5,-1%
SMILES,GLP1R inv ag,GLP-1R agonist,GLP1R cytotox,DRD3 antagonist,DRD3 agonist,ClpP mod
COC(=O)Cn1ccc(-c2ccc(Cl)cc2)c(C#N)c1=O,1%,-1%,-13%,-7,0,-17%
O=C(O)CN(c1ccccn1)S(=O)(=O)c1ccc(Cl)cc1,40%,-11%,-3%,-11,-5,?
Cc1ccc(NNC(=O)c2c(C)noc2C)cc1Cl,?,-3%,-27%,3,-1,3%
O=C(CC[C@H]1O[C@@H](n2cnc3c(NC(=O)c4ccccc4)ncnc32)[C@H](O)[C@@H]1O)NCC1CCCCC1,5%,2%,-5%,13,6,2%
O=c1[nH][nH]c(C(F)(F)F)c1C=NCc1cccc(Cl)c1,-15%,-10%,-11%,-88*,-4,0%
Cc1sc2ncnc(NC3CCN(Cc4ccccc4)CC3)c2c1C,?,9%,-25%,-75*,-12,/
Cc1cccc(C(=O)Nc2ccc(NC(=O)Cc3ccc(Cl)cc3)cc2)c1,16%,0%,6%,1,1,32µM*
Cn1c(C(=O)NCCN2CCN(Cc3ccccc3)CC2)cc2c(=O)n(C)c3ccccc3c21,-2%,-2%,17%,-93*,-14,-14%
CCc1ccc(NC(=O)CCn2c(=O)c3cccn3c3ccccc32)cc1,?,6%,-20%,-54*,-21,-14%
